Assay [1] has as its target T1, Ephrin type-B receptor 2 (Homo sapiens) (UniProt P29323).
T1 sequence (whole entry): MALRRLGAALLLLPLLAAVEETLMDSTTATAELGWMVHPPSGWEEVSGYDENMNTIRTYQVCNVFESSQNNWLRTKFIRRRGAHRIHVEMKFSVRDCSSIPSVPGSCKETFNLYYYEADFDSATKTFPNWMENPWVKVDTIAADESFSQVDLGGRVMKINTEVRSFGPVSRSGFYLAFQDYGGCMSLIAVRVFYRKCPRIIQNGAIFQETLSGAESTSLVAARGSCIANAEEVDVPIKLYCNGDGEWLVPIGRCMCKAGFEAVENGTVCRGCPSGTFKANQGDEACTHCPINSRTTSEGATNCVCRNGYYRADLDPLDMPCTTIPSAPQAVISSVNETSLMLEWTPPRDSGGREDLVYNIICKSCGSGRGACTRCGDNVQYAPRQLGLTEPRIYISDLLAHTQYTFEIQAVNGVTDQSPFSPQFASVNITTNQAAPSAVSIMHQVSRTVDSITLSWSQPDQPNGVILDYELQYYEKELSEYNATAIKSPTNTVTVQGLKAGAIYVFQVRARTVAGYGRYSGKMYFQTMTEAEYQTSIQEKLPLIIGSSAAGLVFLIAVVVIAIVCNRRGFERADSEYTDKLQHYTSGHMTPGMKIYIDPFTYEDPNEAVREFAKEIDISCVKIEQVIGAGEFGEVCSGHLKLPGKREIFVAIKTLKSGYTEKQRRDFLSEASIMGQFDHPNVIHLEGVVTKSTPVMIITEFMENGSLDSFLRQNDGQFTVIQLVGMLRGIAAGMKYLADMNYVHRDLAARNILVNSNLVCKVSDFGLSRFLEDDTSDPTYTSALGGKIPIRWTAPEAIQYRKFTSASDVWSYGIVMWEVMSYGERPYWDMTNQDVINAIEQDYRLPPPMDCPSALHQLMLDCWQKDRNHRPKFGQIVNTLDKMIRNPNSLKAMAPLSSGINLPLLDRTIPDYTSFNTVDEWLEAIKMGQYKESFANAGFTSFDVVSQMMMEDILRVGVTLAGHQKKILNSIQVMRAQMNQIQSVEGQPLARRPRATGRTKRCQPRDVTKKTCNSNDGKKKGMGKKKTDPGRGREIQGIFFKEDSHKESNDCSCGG
Conditions: at 1 µM.

For assay [2], the target named is T2, Ephrin type-B receptor 3 (Homo sapiens) (UniProt P54753).
T2 sequence (whole entry): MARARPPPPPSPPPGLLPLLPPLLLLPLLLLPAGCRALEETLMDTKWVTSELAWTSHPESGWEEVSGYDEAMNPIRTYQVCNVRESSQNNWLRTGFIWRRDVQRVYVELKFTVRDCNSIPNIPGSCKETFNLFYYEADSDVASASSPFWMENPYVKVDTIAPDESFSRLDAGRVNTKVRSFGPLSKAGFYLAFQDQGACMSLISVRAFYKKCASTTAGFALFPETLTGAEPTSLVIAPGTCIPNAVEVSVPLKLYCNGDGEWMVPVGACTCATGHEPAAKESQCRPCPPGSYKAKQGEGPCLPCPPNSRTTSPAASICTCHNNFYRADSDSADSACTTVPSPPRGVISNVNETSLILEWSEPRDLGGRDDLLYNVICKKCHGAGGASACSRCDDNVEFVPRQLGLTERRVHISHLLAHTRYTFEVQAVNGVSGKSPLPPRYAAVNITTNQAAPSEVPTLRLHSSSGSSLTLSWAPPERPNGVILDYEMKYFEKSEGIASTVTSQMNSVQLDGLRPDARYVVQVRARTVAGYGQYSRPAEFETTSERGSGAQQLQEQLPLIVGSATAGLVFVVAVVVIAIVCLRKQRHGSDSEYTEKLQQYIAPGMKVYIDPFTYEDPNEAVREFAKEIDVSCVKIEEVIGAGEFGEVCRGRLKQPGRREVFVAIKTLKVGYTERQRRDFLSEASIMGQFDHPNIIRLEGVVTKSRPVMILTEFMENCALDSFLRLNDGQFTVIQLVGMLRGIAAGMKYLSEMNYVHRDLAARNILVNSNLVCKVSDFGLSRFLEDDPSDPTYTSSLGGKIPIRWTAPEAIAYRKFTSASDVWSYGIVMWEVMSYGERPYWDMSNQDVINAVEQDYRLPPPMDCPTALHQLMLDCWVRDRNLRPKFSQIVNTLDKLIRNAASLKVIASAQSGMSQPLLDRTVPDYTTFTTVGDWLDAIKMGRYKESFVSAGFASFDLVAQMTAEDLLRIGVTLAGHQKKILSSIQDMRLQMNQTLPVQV
Conditions: at 0.1 µM.

Assay [3] deals with T2, Ephrin type-B receptor 3 (Homo sapiens). Conditions: at 1 µM.
For assay [4], the target named is T3, Ephrin type-B receptor 4 (Homo sapiens) (UniProt P54760).
T3 sequence (whole entry): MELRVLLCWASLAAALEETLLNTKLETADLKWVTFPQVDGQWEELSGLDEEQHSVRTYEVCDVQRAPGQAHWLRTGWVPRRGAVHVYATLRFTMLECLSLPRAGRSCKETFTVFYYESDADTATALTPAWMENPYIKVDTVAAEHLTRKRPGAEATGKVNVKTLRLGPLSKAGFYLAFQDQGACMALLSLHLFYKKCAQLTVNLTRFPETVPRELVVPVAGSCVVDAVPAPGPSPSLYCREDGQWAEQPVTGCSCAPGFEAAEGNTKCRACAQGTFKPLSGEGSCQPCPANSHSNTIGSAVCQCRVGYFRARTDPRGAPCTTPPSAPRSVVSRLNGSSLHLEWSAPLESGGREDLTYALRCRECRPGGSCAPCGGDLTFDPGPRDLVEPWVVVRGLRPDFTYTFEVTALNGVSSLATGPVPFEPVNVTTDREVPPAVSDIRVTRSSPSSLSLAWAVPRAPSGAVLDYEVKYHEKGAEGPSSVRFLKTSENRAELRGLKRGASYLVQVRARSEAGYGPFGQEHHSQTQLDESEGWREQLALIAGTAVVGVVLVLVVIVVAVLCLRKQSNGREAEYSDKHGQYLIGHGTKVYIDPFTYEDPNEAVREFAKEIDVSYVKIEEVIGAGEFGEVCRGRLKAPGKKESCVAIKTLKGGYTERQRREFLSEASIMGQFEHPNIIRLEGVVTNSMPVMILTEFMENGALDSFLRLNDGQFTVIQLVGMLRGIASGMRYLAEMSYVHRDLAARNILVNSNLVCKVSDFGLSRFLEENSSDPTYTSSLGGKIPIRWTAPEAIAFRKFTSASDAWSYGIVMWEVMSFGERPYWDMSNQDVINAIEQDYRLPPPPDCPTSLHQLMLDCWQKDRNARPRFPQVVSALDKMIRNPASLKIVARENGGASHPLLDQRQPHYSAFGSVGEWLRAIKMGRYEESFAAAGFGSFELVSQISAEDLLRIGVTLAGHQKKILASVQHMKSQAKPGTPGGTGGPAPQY
Conditions: at 0.1 µM.

The target in assay [5] is T3, Ephrin type-B receptor 4 (Homo sapiens). Conditions: at 1 µM.
Assay [6] addresses Receptor tyrosine-protein kinase erbB-2 (Homo sapiens) (UniProt P04626). Conditions: at 0.1 µM.
Assay [7] has the same target. Conditions: at 1 µM.
Assay [8] has as its target Receptor tyrosine-protein kinase erbB-4 (Homo sapiens) (UniProt Q15303). Conditions: at 0.1 µM.
The target is the same in assay [9]. Conditions: at 1 µM.
In assay [10] the target is Tyrosine-protein kinase Fer (Homo sapiens) (UniProt P16591). Conditions: at 0.1 µM.
The target is the same in assay [11]. Conditions: at 1 µM.
For assay [12], the target named is Tyrosine-protein kinase Fes/Fps (Homo sapiens) (UniProt P07332). Conditions: at 0.1 µM.
Tyrosine-protein kinase Fes/Fps (Homo sapiens), sequence (P07332 whole entry): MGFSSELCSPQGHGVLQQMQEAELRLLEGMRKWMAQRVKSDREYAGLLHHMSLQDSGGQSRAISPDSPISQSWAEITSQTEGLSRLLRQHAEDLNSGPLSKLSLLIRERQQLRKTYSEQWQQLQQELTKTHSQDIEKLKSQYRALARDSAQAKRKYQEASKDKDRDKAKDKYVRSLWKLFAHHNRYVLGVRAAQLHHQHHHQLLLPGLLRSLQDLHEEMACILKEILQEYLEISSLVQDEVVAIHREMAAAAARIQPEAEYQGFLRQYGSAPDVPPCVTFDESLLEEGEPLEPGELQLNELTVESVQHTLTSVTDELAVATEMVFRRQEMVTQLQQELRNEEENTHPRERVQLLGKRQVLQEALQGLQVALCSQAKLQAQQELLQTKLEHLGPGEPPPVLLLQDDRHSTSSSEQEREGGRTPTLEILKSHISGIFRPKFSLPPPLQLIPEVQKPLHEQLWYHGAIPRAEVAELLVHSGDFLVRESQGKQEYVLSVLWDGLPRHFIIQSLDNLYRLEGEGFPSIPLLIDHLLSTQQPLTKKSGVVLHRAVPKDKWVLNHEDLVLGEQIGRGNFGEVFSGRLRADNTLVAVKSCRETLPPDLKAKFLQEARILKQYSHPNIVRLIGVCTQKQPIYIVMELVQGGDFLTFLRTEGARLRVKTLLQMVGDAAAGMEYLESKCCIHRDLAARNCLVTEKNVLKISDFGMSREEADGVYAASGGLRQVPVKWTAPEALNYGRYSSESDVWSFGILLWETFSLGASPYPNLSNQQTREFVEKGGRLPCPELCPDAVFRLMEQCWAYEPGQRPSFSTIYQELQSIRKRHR
The target is the same in assay [13]. Conditions: at 1 µM.
For assay [14], the target named is Fibroblast growth factor receptor 1 (Homo sapiens) (UniProt P11362). Conditions: at 0.1 µM.
Fibroblast growth factor receptor 1 (Homo sapiens), sequence (P11362 22-822 limits assumed): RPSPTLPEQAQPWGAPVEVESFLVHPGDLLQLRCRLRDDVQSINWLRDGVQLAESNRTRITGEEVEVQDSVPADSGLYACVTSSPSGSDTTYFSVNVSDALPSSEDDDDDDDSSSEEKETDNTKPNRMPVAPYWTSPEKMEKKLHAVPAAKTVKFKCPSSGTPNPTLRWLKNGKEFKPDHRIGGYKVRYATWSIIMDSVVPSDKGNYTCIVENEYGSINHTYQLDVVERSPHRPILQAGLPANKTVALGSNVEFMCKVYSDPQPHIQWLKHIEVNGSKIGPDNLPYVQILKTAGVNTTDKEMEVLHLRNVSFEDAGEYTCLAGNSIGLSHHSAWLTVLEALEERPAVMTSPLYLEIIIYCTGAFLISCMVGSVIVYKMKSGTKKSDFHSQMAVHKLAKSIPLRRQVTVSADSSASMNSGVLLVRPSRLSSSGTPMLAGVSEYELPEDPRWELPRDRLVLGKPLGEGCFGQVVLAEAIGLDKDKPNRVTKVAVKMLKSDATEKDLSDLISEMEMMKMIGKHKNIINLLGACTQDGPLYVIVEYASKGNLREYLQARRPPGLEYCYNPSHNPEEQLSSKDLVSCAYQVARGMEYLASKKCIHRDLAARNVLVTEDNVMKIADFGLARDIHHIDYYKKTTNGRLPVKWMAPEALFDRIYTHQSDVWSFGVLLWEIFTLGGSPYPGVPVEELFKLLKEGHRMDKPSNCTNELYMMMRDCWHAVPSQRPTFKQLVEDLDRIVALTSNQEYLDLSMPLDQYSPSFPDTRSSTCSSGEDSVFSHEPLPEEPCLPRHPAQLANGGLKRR
Assay [15] shares this target. Conditions: at 1 µM.
For assay [16], the target named is Fibroblast growth factor receptor 2 (Homo sapiens) (UniProt P21802). Conditions: at 0.1 µM.
For assay [17] the target is unchanged. Conditions: at 1 µM.
In assay [18] the target is Fibroblast growth factor receptor 3 (Homo sapiens) (UniProt P22607). Conditions: at 0.1 µM.
Fibroblast growth factor receptor 3 (Homo sapiens), sequence (P22607 23-806 limits assumed): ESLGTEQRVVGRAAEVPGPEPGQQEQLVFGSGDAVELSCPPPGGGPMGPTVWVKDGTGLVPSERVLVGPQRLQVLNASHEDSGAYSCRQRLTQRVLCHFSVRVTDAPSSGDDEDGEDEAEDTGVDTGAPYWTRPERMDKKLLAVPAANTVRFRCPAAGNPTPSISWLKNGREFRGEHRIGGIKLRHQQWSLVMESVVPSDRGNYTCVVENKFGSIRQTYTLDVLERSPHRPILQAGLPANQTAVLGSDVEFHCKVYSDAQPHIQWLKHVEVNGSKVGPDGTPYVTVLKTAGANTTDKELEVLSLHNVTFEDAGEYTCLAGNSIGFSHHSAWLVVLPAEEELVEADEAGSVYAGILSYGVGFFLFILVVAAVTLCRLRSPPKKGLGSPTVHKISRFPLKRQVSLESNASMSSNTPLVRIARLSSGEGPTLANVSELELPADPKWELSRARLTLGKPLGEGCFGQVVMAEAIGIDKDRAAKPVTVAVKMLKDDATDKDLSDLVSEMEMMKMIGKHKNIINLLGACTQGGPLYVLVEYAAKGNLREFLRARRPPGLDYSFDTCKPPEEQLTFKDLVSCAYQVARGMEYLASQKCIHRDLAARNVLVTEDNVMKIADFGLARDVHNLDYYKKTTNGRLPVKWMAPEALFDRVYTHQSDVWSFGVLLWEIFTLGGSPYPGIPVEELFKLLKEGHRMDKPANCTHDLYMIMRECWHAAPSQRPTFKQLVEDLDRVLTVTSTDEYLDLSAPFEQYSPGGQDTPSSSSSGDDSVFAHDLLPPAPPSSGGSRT
The target is the same in assay [19]. Conditions: at 1 µM.
The target in assay [20] is Fibroblast growth factor receptor 4 (Homo sapiens) (UniProt P22455). Conditions: at 0.1 µM.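 Further: values are mean percent inhibition of FGFR4.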
Fibroblast growth factor receptor 4 (Homo sapiens), sequence (P22455 22-802 limits assumed): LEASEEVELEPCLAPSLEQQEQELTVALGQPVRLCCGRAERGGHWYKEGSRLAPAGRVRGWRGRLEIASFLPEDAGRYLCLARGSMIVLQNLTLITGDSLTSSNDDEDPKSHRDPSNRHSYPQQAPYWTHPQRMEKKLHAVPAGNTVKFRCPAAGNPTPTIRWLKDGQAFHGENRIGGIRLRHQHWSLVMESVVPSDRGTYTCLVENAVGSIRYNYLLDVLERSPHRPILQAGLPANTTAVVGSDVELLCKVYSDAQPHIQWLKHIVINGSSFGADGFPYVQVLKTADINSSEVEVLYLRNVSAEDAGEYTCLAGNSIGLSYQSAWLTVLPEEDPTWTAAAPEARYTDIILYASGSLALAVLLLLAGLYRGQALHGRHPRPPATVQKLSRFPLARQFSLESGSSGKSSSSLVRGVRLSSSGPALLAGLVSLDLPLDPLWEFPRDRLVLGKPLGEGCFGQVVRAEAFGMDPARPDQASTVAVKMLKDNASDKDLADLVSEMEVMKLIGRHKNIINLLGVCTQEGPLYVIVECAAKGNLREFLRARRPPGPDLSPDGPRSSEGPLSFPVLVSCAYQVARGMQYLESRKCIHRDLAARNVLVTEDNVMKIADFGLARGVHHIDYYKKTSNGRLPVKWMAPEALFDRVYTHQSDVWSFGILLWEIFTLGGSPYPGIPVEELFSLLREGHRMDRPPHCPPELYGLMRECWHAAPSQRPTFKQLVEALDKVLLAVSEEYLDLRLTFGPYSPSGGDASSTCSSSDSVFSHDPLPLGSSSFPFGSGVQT

Structures are written as SMILES.

Data on seven compounds can be found in ChEMBL document CHEMBL1961873, “Compounds: GSK PKIS; Assays: Nanosyn kinase panel” (2012).

Receptor tyrosine-protein kinase erbB-2 (Homo sapiens), sequence (P04626 whole entry): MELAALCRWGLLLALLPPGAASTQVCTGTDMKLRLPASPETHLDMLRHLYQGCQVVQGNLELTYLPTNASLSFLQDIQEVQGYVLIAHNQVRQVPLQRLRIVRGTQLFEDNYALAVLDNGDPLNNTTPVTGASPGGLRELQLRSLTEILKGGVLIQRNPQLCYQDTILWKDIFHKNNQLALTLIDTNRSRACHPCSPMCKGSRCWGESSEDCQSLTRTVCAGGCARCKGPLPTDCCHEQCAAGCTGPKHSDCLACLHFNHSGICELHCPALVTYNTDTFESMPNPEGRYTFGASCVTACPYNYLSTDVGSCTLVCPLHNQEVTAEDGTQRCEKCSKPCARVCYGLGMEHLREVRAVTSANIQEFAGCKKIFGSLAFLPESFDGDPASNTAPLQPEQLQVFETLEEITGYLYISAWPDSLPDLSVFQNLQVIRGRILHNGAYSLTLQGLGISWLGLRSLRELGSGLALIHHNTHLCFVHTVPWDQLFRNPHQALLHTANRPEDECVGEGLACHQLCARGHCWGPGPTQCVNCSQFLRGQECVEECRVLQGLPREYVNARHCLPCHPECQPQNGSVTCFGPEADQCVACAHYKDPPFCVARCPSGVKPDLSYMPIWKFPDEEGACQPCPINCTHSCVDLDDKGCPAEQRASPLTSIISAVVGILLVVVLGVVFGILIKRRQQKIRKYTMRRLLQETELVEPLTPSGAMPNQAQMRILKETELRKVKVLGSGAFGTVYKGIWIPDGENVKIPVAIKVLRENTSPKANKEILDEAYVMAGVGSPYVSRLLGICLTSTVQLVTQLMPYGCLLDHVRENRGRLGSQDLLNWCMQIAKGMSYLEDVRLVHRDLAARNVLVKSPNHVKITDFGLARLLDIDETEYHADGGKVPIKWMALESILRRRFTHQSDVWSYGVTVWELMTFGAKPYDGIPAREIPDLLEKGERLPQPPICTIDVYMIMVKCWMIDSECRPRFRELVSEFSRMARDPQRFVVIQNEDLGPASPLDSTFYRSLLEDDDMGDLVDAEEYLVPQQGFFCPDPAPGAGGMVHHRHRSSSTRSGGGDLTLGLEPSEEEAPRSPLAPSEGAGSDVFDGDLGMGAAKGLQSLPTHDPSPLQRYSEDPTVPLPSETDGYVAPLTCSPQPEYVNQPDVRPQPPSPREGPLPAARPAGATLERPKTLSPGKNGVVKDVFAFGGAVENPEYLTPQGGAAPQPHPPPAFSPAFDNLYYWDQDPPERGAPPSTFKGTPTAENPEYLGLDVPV

Turning to `Clc1ccc(-c2nn3ncccc3c2-c2ccnc(Nc3ccccc3)n2)cc1`, the inhibition is 55.4% in assay [1]; 4.87% in [2]; 5.92% in [3]; 6.02% in assay [4]; 37.2% in assay [5]; -4.83% in assay [6]. Also, the inhibition is 6.14% in assay [7]; 27.9% in assay [8]; 69.5% in [9]; 1.86% in assay [10]; 4.34% in [11]; 0.87% in [12]. For the same compound, the inhibition in [13] is 1.62%; in assay [14], -0.82%; in assay [15], 7.85%; in [16], 0.58%; in assay [17] it was 10.3%; in [18], 4.85%. The inhibition in [19] was 6%; in assay [20], 1.52%.

For `CC(=O)Nc1cccc(C#Cc2cncnc2Nc2ccc(OCc3cccc(F)c3)c(Cl)c2)c1`, the inhibition was 10.7% in [1]; 4.08% in [2]; 0.84% in [3]; 1.66% in assay [4]; 2.84% in [5]; 0.38% in assay [6]. The inhibition in assay [7] is 10.5%; in [8], 20.5%; in assay [9] it was 57.1%; in assay [10] it was 1.31%; in assay [11], 1.14%; in [12], 3.02%. Further, the inhibition in [13] stood at 3.58%; in assay [14], 5.54%; in [15], 8.04%; in assay [16] it was 2.27%; in [17], 5.67%; in assay [18], 4.66%. The inhibition is 5.53% in assay [19] and 0.9% in assay [20].

For `CC(=O)NCc1cccc(C#Cc2cncnc2Nc2ccc(OCc3cccc(F)c3)c(Cl)c2)c1`, the inhibition in assay [1] is -0.33%; in assay [2], 2.82%; in assay [3], 2.99%; in assay [4] it was 0.57%; in assay [5] it was 2.91%; in [6], -0.95%. Further, the inhibition in [7] was -0.83%; in [8], 11.6%; in [9] it was 50.4%; in [10], 2.72%; in assay [11] it was 0.86%; in assay [12] it was 0.32%. For the same compound, the inhibition in assay [13] is 0.52%; in [14], -0.81%; in assay [15], -0.46%; in assay [16], -2.84%; in assay [17] it was -0.08%; in assay [18], 0.88%. The inhibition turned out to be 0.49% in assay [19] and 0.41% in assay [20].

For the compound `CNC(=O)c1cccc(C#Cc2cncnc2Nc2ccc(OCc3cccc(F)c3)c(Cl)c2)c1`, the inhibition in assay [1] is 6.47%; in [2], 0.65%; in [3], 1.29%; in assay [4], -1.02%; in assay [5], 0.31%; in [6] it was -1.06%. The inhibition in [7] stood at 23.7%; in assay [8], 17.6%; in assay [9], 58.4%; in [10] it was 1.71%; in assay [11] it was 2.2%; in [12], 0.17%. Also, the inhibition in assay [13] was 1.47%; in assay [14], -1.46%; in assay [15], 0.26%; in [16] it was 0.94%; in assay [17], 8.07%; in [18] it was 1.87%. For the same compound, the inhibition in assay [20] turned out to be 0.5%.

As to `c1ccc(-c2nc3n(c2-c2ccc4c(c2)OCO4)CCC3)nc1`, the inhibition in assay [1] is 3.77%; in assay [2], 4.03%; in assay [3], -0.67%; in assay [4], 0.53%; in assay [5] it was 1.11%; in [6] it was 1.28%. In addition, the inhibition in assay [7] was -0.6%; in [8] it was 3.67%; in assay [9], 1.72%; in assay [10], 2.91%; in assay [11] it was 1.9%; in [12], 0.9%. In addition, the inhibition in assay [13] is -0.41%; in [14] it was 0.69%; in assay [15], 2.51%; in assay [16] it was -0.68%; in assay [17] it was 1.92%; in [18], 4.46%. For the same compound, the figures for the inhibition in [19] and in assay [20] were 1.25% and -1.29%, respectively.

As to `COc1ccc2[nH]c3c4[nH]c5ccc(OC)cc5c4c4c(c3c2c1)C(=O)NC4=O`, the inhibition in assay [1] is 17.6%; in assay [2], 0.84%; in [3] it was -4.62%; in assay [4], -0.01%; in assay [5] it was 4.21%; in assay [6], 1.76%. Further, the inhibition in [7] was 5.83%; in assay [8] it was 14.5%; in assay [9] it was 45.9%; in [10], 29.1%; in assay [11], 67.7%; in [12], 3.43%. In addition, the inhibition came to 10.4% in [13]; 1.76% in [14]; 3.2% in [15]; 4.75% in assay [16]; 16.4% in [17]; 7.7% in assay [18]. The inhibition turned out to be 15.2% in assay [19] and 2.26% in assay [20].

In the case of `CC(C)(CO)CNC(=O)c1ccc2c(c1)/C(=N/Nc1ccc(S(N)(=O)=O)cc1)C(=O)N2`, the inhibition in [1] was 7.99%; in assay [2], -0.32%; in assay [3], 0.79%; in assay [4], -2.31%; in assay [5], -0.62%; in [6], 0.9%. Moreover, the inhibition in assay [7] is 3.86%; in assay [8] it was 4.68%; in assay [9] it was 7.73%; in assay [10], -7.05%; in assay [12], -0.1%; in assay [13], 0.22%. Moreover, the inhibition in assay [14] was -4.71%; in [15], 1.07%; in [16] it was 0.16%; in assay [17], 6.9%; in assay [18], 4.13%; in assay [19], 5.3%. The inhibition in assay [20] came out at 0.38%.
